# Laboratory results as given in PubChem BioAssay (NCI).
# This is part of a sample that, as a whole, favours compounds with a hit. Of some 83,000 tested, about 20% had one in any assay.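 The test compound was applied at a single concentration to cells in 96-well plates for 48 hours, and percent growth was recorded.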 Values without a mark were called inactive. The source made the active and inactive calls. How the source made its calls: active means growth percent below 10; inactive means the rest.
# Legend:
# Experiment in all cases: NCI-60 one-dose screen, 48 h (100 = growth as untreated, 0 = no growth, -100 = all killed)
# Conditions in all cases: 10 µM unless noted
# [1] = test system: T-47D breast
# [2] = test system: BT-549 breast
# [3] = test system: MDA-MB-435 melanoma
# [4] = test system: SW-620 colon
# [5] = test system: MCF7 breast
# [6] = test system: HCT-116 colon
# [7] = test system: HCC-2998 colon
# [8] = test system: KM12 colon
Structure (SMILES),growth [1],growth [2],growth [3],growth [4],growth [5],growth [6],growth [7],growth [8]
C=C1C(=O)O[C@H]2[C@H]1CC/C(COC(=O)NCc1c[nH]c3ccc(OC)cc13)=C\CC[C@@]1(C)O[C@@H]21,-52% (active),-24% (active),22.3%,-57.6% (active),5.33% (active),-79.4% (active),45.1%,51.3%
CC(C)[C@@]12C[C@@H](OC(=O)[C@H]3CO3)[C@@](C)(O1)[C@@H]1CC[C@@H](C)[C@H]1[C@@H]2OC(=O)/C=C/c1ccccc1,49.4%,21.4%,98.2%,94.8%,62.4%,65.8%,105%,103%
O=C1OC(/C=C/c2ccccc2)=NC/1=C/c1ccccc1[N+](=O)[O-],90.5%,89.8%,108%,103%,90.7%,104%,104%,102%
CCCCCCCCCCCC1=NC(C)(C)CN1CCO,65.2%,80.6%,8.66% (active),23.1%,30.3%,17.8%,-17.5% (active),29.1%
COc1cc(NCCC2CCCCN2)c2ncccc2c1OC (stereo not drawn),38%,91.6%,-62.6% (active),74.9%,57.3%,46.9%,80.6%,87.5%
CC(C)C/C=C/C=C/C(=O)N[C@@H](CC(N)=O)C(=O)N[C@@H]1C(=O)N[C@H](c2ccc(O)cc2)C(=O)N[C@H](CCCN)C(=O)N[C@H]([C@@H](C)O)C(=O)N[C@H](c2ccc(O)cc2)C(=O)N[C@H](c2ccc(O)cc2)C(=O)N[C@H]([C@H](C)O)C(=O)N[C@H](Cc2ccccc2)C(=O)N[C@H](CCCN)C(=O)N[C@H](c2ccc(O[C@H]3O[C@@H](CO)[C@@H](O)[C@@H](O)[C@H]3O[C@@H]3O[C@H](CO)[C@H](O)[C@H](O)[C@@H]3O)cc2)C(=O)N[C@H]([C@H](C)O)C(=O)N[C@H](c2ccc(O)cc2)C(=O)NCC(=O)N[C@H](CC(C)C)C(=O)N[C@H](C)C(=O)N[C@H](c2ccc(O)c(Cl)c2)C(=O)O[C@@H]1C(N)=O,94.9%,-2.76% (active),57.2%,96.3%,54.9%,20.4%,104%,44.3%
CC(C)CCSc1nc(Nc2ccccc2)c(C#N)c(-c2ccc(F)cc2)n1,46.5%,79%,82.5%,46.5%,65.2%,24%,83.1%,84.8%
COc1ccc(CNc2c3ccccc3nc3ccccc23)cc1F,35%,49.5%,7.6% (active),16.6%,2.34% (active),12.3%,5.83% (active),32.8%
O=c1c2cc(Cl)ccc2oc2ccc(OCCCCCN3CCCCCC3)cc12,74.4%,79%,80.8%,84.6%,75.3%,57.8%,88.5%,84.8%
O=C(Nc1ccc([N+](=O)[O-])cc1)c1cc2ccccc2cc1O,1.61% (active),-14.2% (active),0.673% (active),4.63% (active),5.51% (active),-39.7% (active),5.37% (active),92.6%
Clc1ccccc1CNc1c2ccccc2nc2ccccc12,30.4%,38.1%,27.2%,9.61% (active),-0.21% (active),8.1% (active),-17.2% (active),22%
CCCCCCCCOC(=O)C(C)OC(=O)OCCOCCOC(=O)OC(C)C(=O)OCCCCCCCC (stereo not drawn),99.9%,107%,103%,106%,104%,102%,100%,104%
c1cn2cc(-c3ccc4ncn(C5CCCCC5)c4c3)nc(-c3ccc4c(c3)ncn4C3CCCCC3)c2n1,-17.7% (active),-48.9% (active),-73% (active),-3.82% (active),-3.78% (active),-61.4% (active),-93.4% (active),-61.1% (active)
COc1cc(NC(=O)CSc2nc3ccc(Cl)cc3c(=O)n2Cc2ccccc2)cc(OC)c1OC,55.7%,31.2%,78.2%,81.6%,70.2%,51.6%,90.5%,51.5%
COc1cc2ncnc(Nc3ccc(S(=O)(=O)Nc4nccs4)cc3)c2cc1OCCCN1CCOCC1,106%,119%,101%,103%,105%,100%,104%,101%
CCOC(=O)C1C(=O)C=C(c2cc(OC)c(OC)c(OC)c2)CC1c1sc(N(C)Cc2ccccc2)nc1Cl (stereo not drawn),66.6%,92.1%,95.1%,95.7%,77.4%,72.6%,105%,93.6%

Structure (SMILES),growth [1],growth [2],growth [3],growth [4],growth [5],growth [6],growth [7],growth [8]
CCN1C(=O)N(CC)C2C1NN=c1s/c(=C\c3ccco3)c(=O)n12 (stereo not drawn),27.8%,53.9%,-56.9% (active),20.2%,12.1%,23.5%,23%,15.9%
CCOCCNc1ccc(S(=O)(=O)c2ccc(N)cc2)cc1N,99.8%,107%,105%,102%,113%,102%,101%,99.3%
COc1ccccc1/C=N\Nc1ccc([N+](=O)[O-])cn1,94.8%,101%,104%,124%,96.2%,96.5%,100%,106%
CNC(=O)c1c(NC(=O)c2cccc(C(F)(F)F)c2)sc2c1CCC(=O)C2,-32.8% (active),-14.8% (active),4.37% (active),-17.8% (active),0.296% (active),0.607% (active),-33.3% (active),-12.9% (active)
COc1cc(OC)c(Cl)cc1N,98.8%,123%,98.2%,102%,95.5%,106%,106%,107%
CCN1C(=O)N(CC)C2C1N=C(SC)N2/N=C/C=C/c1ccccc1OC (stereo not drawn),54.2%,12.8%,2.95% (active),22.7%,12.9%,6.51% (active),10.5%,4.92% (active)
CCC1N=C(N)N=C(N)N1c1ccc(Cl)cc1 (stereo not drawn),95.7%,100%,79.5%,72.3%,91.3%,61.1%,95.4%,97.4%
CCCCCCCOc1cccc(/C=C2\N=C3SCCCN3C2=O)c1,-15.5% (active),100%,100%,99.3%,92.1%,88.6%,110%,85.8%
CCn1c(Cc2ccccc2Nc2c(Cl)cccc2Cl)nnc1SCC(=O)Nc1cccc(OC)c1,58.9%,98.8%,93.4%,85.3%,84%,66.5%,100%,88%
C[C@@H]1N=C(c2ccc3ccccc3c2)Nc2nc3ccccn3c2C1=O,41.7%,35.1%,-24.7% (active),26.3%,25.2%,18.3%,77%,30.3%
CS(=O)(=O)c1ccc(C(=O)Nc2ccc(Cl)c(-c3ccccn3)c2)c(Cl)c1,16.6%,11.8%,14.1%,20.8%,20.4%,11.7%,5.78% (active),13.7%
COc1ccc(-c2conc2-n2nc(-c3ccccc3)nc2-c2ccccc2)cc1,102%,104%,105%,104%,89.1%,97.2%,105%,110%
NC(CCC(=O)NC(CS)C(=O)NCC(=O)O)C(=O)O (stereo not drawn),107%,119%,106%,103%,103%,114%,60%,108%
Cc1cccc(N=NC(=S)NNc2cccc(C)c2)c1,97.6%,134%,112%,107%,92.8%,109%,104%,124%
COc1ccc(-c2cnnn2-c2nonc2-n2cccc2)cc1,44.8%,47.6%,-44.1% (active),19.1%,14.5%,8.3% (active),6.73% (active),3.78% (active)
